The test concerns the target Estrogen receptor beta (Homo sapiens) (UniProt Q92731). Kind of test: ERbeta ligand binders by competition, primary screen, cell-based, Cos7 ERbeta-GFP, flow cytometry (AID 1210).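 Note: 0% = DMSO vehicle wells and 100% = complete loss of labeled estradiol signal.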 The note with it: fluorescent estrogen binding, stronger effect = higher value. For orientation: In flow cytometry, cells or beads pass a laser one at a time.
Where [1] appears, read: ligand binding inhibition, at 0.1 µM.

The results in this text go back to PubChem BioAssay AID1210 (NMMLSC, 2008).

Molecules are shown by their SMILES. The source made the active and inactive calls.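 Rule for the calls: active = blocks over 70% of labeled estradiol binding at 10 µM, or over a set limit at 100 nM; inactive = the rest.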

Chain of Estrogen receptor beta (Homo sapiens) (Q92731 whole entry, looked up): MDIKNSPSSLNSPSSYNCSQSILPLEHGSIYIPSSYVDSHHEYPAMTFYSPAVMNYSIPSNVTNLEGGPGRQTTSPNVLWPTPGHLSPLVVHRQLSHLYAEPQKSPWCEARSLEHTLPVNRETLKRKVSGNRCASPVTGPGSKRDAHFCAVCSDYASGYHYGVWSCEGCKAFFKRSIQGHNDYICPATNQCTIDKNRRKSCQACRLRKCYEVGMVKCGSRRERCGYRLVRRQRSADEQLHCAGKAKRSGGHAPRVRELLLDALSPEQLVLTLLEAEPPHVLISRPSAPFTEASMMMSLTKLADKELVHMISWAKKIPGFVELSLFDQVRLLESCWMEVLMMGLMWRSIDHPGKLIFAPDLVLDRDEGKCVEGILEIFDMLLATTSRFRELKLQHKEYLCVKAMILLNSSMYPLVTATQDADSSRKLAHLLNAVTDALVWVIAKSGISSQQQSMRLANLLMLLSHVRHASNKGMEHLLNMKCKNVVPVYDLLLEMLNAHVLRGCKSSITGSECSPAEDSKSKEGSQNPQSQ

Usually inhibition stands for the drop in the measured response relative to a control, in per cent. With `CCCCn1c(=O)[nH]c2nc3cc(N)ccc3nc2c1=O`, the inhibition runs as follows: (at 10 µM) 31% (inactive); under setting [1], 16%.
For `CCCCCCNC(=O)c1cc(-c2ccco2)nc2ccccc12`, in that order: 92% (active) and 2%.
`CC1(C)OC(C)(C)/C(=C/Nc2ccc(O)cc2)C1=O`: the inhibition by setting is: (at 10 µM) 58% (inactive); under setting [1], 58%.
As for `Cc1nnc(SCC(=O)NC(=O)NCc2ccco2)n1Cc1ccccc1`, the inhibition is 71% (active) (at 10 µM) and 53% under setting [1].
In the case of `COc1ccc2c(c1)c(=O)oc1cc(OCC(=O)NC3CCCCC3)ccc12`, the inhibition (at 10 µM) was 31% (inactive) and the inhibition under setting [1] came to 22%.
For `COc1ccc(C2CC(c3cccs3)=NN2c2ccc(C=O)cc2)cc1` (stereo not drawn), in that order: 42% (inactive) and 29%.
For `CN=c1scc(C)n1/N=C/c1ccc(O)cc1O`, in that order: 58% (inactive) and 6%.
On to `COc1cc(-c2nc3ccc4ccccc4c3c3c2CCC3)ccc1O`, for which the inhibition is 0% (inactive) (at 10 µM) and 59% under setting [1].
As for `COCCOC(=O)c1[nH]c2c(c1C)C(=O)CC(c1ccco1)C2` (stereo not drawn), the inhibition was 35% (inactive) (at 10 µM) and 26% under setting [1].
As for `COc1ccc(NC2=CC(c3cccc(OC)c3)N(c3ccc(OC)cc3)C2=O)cc1` (stereo not drawn), the inhibition by setting is: (at 10 µM) 33% (inactive); under setting [1], 25%.
For `Oc1ccc(-c2cn3cc(C(F)(F)F)ccc3n2)cc1`, in that order: 41% (inactive) and 10%.
The like results for `Cc1nc2ccccc2c(=O)n1/N=C/c1c(O)ccc2oc3c(c12)CCCC3` were, in that order, 47% (inactive) and 34%.
For the molecule `Cc1cc(C)cc(OCC(=O)Nc2ccc(N3CCCC3)cc2)c1`, the inhibition runs as follows: (at 10 µM) 71% (active); under setting [1], 37%.
As for `O=C(O)c1cc(Cl)c2c(c1)[C@@H]1C=CC[C@@H]1[C@H](c1ccc(S(=O)(=O)N3CCOCC3)cc1)N2`, the inhibition is 45% (inactive) (at 10 µM) and 8% under setting [1].
The like results for `CCOc1cccc2cc(-c3nnc(NCc4ccco4)s3)c(=O)oc12` were, in that order, 26% (inactive) and 28%.
For the molecule `COCCNC(=O)c1c(N)n(/N=C/c2cccs2)c2nc3ccccc3nc12`, the inhibition by setting is: (at 10 µM) 29% (inactive); under setting [1], 32%.
The like results for `O=C1C2CC=C(Cl)CC2C(=O)N1CCCCCCN1C(=O)C2CC=C(Cl)CC2C1=O` (stereo not drawn) were, in that order, 28% (inactive) and 36%.
As to `Cc1ccc(NC(=O)CSc2nc3ccccc3c3nc4ccccc4n23)cc1`, the inhibition is 59% (inactive) (at 10 µM) and 7% under setting [1].
For `c1ccc(Cc2nnc3sc(-c4ccco4)nn23)cc1`, the inhibition (at 10 µM) is 18% (inactive) and the inhibition under setting [1] worked out at 60%.
For `O=C1c2ccccc2C(=O)N1CCCc1nc2ccccc2c(=O)n1CCCn1ccnc1`, in that order: 61% (inactive) and 20%.
For `Cc1ccccc1-n1nc(-c2ccc(N)cc2)cc1N`, in that order: 25% (inactive) and 21%.
On to `O=C1c2ccccc2C(=O)N1/N=C/c1ccc(O)c(O)c1`, for which the inhibition by setting is: (at 10 µM) 58% (inactive); under setting [1], 54%.
For `COc1cccc(-c2[nH]nc3c2C(c2ccoc2)C(C#N)=C(N)O3)c1` (stereo not drawn), in that order: 54% (inactive) and 29%.
Regarding `CCC1(CC)NC(=O)N(CC(=O)Nc2sc3c(c2C(N)=O)CCC3)C1=O`, the inhibition was 16% (inactive) (at 10 µM) and 5% under setting [1].
Regarding `O=C(c1cc2ncc(Br)cn2n1)N1CCOCC1`, the inhibition is 68% (inactive) (at 10 µM) and 41% under setting [1].
For `COc1ccccc1/C=c1\sc2nc(-c3ccco3)nn2c1=O`, in that order: 60% (inactive) and 21%.
For `CCN1CCN(Cc2c(O)c(Cl)cc3c(C)cc(=O)oc23)CC1`, in that order: 31% (inactive) and 8%.
For `CCc1ccc2c(c1)[C@H]1OCC[C@H]1[C@@H](c1cccs1)N2`, in that order: 0% (inactive) and 65%.
Regarding `CCOC(=O)N1CCN(c2ccc(O)cc2)CC1`, the inhibition is 45% (inactive) (at 10 µM) and 34% under setting [1].
The like results for `Cc1nn(-c2ccccc2)c2sc(C(=O)c3c(N)n(C)c(=O)n(C)c3=O)cc12` were, in that order, 22% (inactive) and 32%.
The like results for `O=Cc1ccc2oc3nc4n(c(=O)c3c(=O)c2c1)CCCS4` were, in that order, 15% (inactive) and 2%.
The like results for `Cc1c2cc(O)c(=O)cc-2oc2cc(O)c(O)cc12` were, in that order, 67% (inactive) and 22%.
Take `O=C(COC(=O)c1cccc(S(=O)(=O)N2CCc3ccccc3C2)c1)NCc1ccco1`: the inhibition (at 10 µM) was 29% (inactive) and the inhibition under setting [1] was 5%.
For `O=S(=O)(NCCc1csc(-c2cccnc2)n1)c1ccc(Cl)s1`, in that order: 69% (active) and 78%.
